Source: PubChem BioAssay (EPA / NIEHS)
Inconclusive results are not listed. Calls of active or inactive are those of the source. The calls were made as follows, unless noted: active = hit-call score of the fitted dose curve at least 0.9, where 1 is the maximum; inactive = score below 0.9.

Columns and labels:
[1] = CCTE_Deisenroth_AIME_384WELL_CTox_Active: Cytotoxicity Assessment (CTOX) in CCTE's 384-well Estrogen Receptor Transactivation Assay with AIME metabolic competence (metabolism positive), Deisenroth Lab (AID 2284037; active = hit-call score of the fitted dose curve at least 0.9, where 1 is the maximum;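 also: chemicals first conditioned 2 h by alginate-bound induced rat liver S9 before cells; activity means signal loss indicating cell death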)
Outline: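 Chemicals pre-incubated 2 hours with alginate-immobilised phenobarbital/beta-naphthoflavone-induced male Sprague Dawley rat liver S9, then conditioned medium applied 24 hour to VM7Luc4E2 cells. Viability by fluorogenic protease substrate; 10-point series 0.002 - 200 uM.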

[2] = CCTE_Deisenroth_AIME_384WELL_CTox_Inactive: Cytotoxicity Assessment (CTOX) in CCTE's 384-well Estrogen Receptor Transactivation Assay without AIME metabolic competence (metabolism negative), Deisenroth Lab (AID 2284039; active = hit-call score of the fitted dose curve at least 0.9, where 1 is the maximum;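 also: cell viability via live-cell protease substrate cleaved to fluorescent probe; cells exposed 24 h to medium preincubated 2 h with alginate-water beads without S9; loss of fluorescence signal means loss of viability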)
Outline: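 VM7Luc4E2 cells, metabolism-negative arm: test chemicals (0.002–200 uM, 10 points) pre-incubated 2 h with alginate-water microspheres, then medium transferred to cells for 24 h. Viability read as protease-substrate cleavage to fluorescent probe; loss-of-signal, bidirectional fitting.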

[3] = target: Estrogen receptor (Homo sapiens) (UniProt P03372); test: CCTE_Deisenroth_AIME_384WELL_LUC_Shift: CCTE's 384-well Estrogen Receptor Transactivation Assay with AIME metabolic competence data shift (ERTA luciferase; difference in metabolism positive and negative), Deisenroth Lab (AID 2284041);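 also: shift is response with S9 minus without S9 so positive means metabolism raised ER signal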
Estrogen receptor (Homo sapiens), sequence (P03372 whole entry, looked up): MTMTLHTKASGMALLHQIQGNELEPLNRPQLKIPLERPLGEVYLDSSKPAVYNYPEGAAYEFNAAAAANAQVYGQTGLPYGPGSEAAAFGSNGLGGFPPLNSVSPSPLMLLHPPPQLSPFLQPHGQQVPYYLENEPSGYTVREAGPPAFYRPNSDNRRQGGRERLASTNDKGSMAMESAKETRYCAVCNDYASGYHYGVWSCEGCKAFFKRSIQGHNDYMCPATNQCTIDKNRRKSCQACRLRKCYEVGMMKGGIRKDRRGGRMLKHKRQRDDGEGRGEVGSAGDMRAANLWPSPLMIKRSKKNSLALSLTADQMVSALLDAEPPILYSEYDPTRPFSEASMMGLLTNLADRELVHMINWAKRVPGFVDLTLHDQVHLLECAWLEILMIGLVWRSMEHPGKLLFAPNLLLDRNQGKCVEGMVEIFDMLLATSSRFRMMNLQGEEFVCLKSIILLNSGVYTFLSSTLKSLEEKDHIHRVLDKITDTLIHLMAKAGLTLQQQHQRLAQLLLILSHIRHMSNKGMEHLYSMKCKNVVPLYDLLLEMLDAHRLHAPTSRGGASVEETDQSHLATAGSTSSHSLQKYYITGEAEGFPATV
Outline: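 Chemicals (0.002–200 uM, 10 points) pre-incubated 2 h with alginate-encapsulated induced male Sprague Dawley rat liver S9 or S9-free, then medium applied 24 h to VM7Luc4E2 cells; luciferase. Endpoint is per-concentration difference, S9-positive minus negative.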

[4] = system: DIO2 (gene 1734); test: CCTE_GLTED_hDIO2: CCTE's human Deiodinase 2 (DIO2) Inhibition Assay, Great Lakes Toxicology and Ecology Division (GLTED) Lab (AID 2284050; active = hit-call score of the fitted dose curve at least 0.9, where 1 is the maximum)
Outline: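 hDIO2 enzyme + test chem, 3 h → free iodide from substrate; step 2: Sandell-Kolthoff (Ce IV reduction by As, iodide-catalysed), spectrophotometric read. Triplicate plates; DMSO = baseline.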

[5] = system: DIO3 (gene 1735); test: CCTE_GLTED_hDIO3: CCTE's human Deiodinase 3 (DIO3) Inhibition Assay, Great Lakes Toxicology and Ecology Division (GLTED) Lab (AID 2284055; active = hit-call score of the fitted dose curve at least 0.9, where 1 is the maximum;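 also: potency is for inhibition seen as loss of released iodide signal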)
Outline: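 Absorbance from the Sandell-Kolthoff reaction reports iodide released by human DIO3 during a 3-hour incubation with chemical. Inhibition scored as signal loss against DMSO controls.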

[6] = CCTE_Shafer_MEA_dev_active_electrodes_number: CCTE's Neural Network Formation Assay for Number of Active Electrodes, Shafer Lab (AID 2284040; active = hit-call score of the fitted dose curve at least 0.9, where 1 is the maximum)
Outline: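 Primary rat cortical neurons on 16-electrode MEA wells, exposed from day 0 through day 12 with compound renewed at DIV 5 and 9 feeds. Active electrodes (mean firing ≥5 spikes/min) counted at DIV 5, 7, 9, 12; trapezoidal AUC across days, loss-of-signal versus DMSO.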

[7] = CCTE_Shafer_MEA_dev_burst_rate: CCTE's Neural Network Formation Assay for Burst Rate, Shafer Lab (AID 2284042)
Outline: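 Primary rat cortical neurons on PEI-coated 48-well MEA plates (laminin added with cells at plating) (16 electrodes/well), exposed from plating to day 12, dosing renewed at DIV 5 and 9. Burst rate averaged over active electrodes, recorded DIV 5, 7, 9, 12, summarized as AUC; loss versus DMSO.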

[8] = CCTE_Shafer_MEA_dev_bursting_electrodes_number: CCTE's Neural Network Formation Assay for Number of Bursting Electrodes, Shafer Lab (AID 2284043; active = hit-call score of the fitted dose curve at least 0.9, where 1 is the maximum)
Outline: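 Primary rat cortical neurons plated on 16-electrode MEA wells, exposed from day 0 with compound renewed at DIV 5 and 9. Electrodes bursting ≥1 burst per 2 min counted on days 5, 7, 9 and 12; trapezoidal AUC across days, fitted for loss versus DMSO.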

[9] = CCTE_Shafer_MEA_dev_per_burst_interspike_interval: CCTE's Neural Network Formation Assay for Burst Interspike Interval, Shafer Lab (AID 2284044);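 also: mean spike spacing inside bursts as AUC over recordings on days 5 7 9 12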
Outline: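 Mean interspike interval within single-electrode bursts, averaged over bursting electrodes, from rat cortical cultures on MEA plates recorded on days 5, 7, 9 and 12. Continuous compound exposure from plating; trapezoidal AUC fitted downward relative to DMSO.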

[10] = CCTE_Shafer_MEA_dev_burst_duration_mean: CCTE's Neural Network Formation Assay for Mean Burst Duration, Shafer Lab (AID 2284045)
Outline: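 Primary rat cortical neurons on 48-well 16-electrode MEA plates, exposed from day 0 with renewal at DIV 5 and 9; spontaneous activity recorded on days 5, 7, 9, 12. Well-mean burst duration across bursting electrodes, collapsed as trapezoidal AUC; DMSO baseline.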

[11] = CCTE_Shafer_MEA_dev_interburst_interval_mean: CCTE's Neural Network Formation Assay for Mean Interburst Interval, Shafer Lab (AID 2284046);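 also: well-mean interburst interval of bursting electrodes as AUC over four recording days; curve fitted for decrease in interburst interval relative to DMSO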
Outline: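 Recordings on days 5, 7, 9 and 12 give well-mean interburst interval across actively bursting electrodes, summarized as area under the curve. Cultures: rat cortical neurons, continuous exposure from day 0, compound renewed at feeds; decrease analyzed versus DMSO.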

[12] = CCTE_Shafer_MEA_dev_inter_network_spike_interval_mean: CCTE's Neural Network Formation Assay for Mean Inter-network Spike Interval, Shafer Lab (AID 2284047)
Outline: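 Primary rat cortical neurons on 16-electrode MEA wells, exposed from plating day 0 through DIV 12, compound renewed at DIV 5 and 9 media changes. Mean interval between network-spike peaks recorded DIV 5, 7, 9, 12; collapsed as trapezoidal AUC, fitted downward versus DMSO.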

[13] = CCTE_Shafer_MEA_dev_network_spike_number: CCTE's Neural Network Formation Assay for Number of Network Spikes, Shafer Lab (AID 2284048)
Outline: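 Primary rat cortical neurons on PEI/laminin 48-well MEA plates, dosed from plating day 0 for 12 days, renewed at DIV 5 and 9. Network spike counts recorded DIV 5, 7, 9, 12, collapsed as trapezoidal AUC; DMSO baseline.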

[14] = CCTE_Shafer_MEA_dev_network_spike_peak: CCTE's Neural Network Formation Assay for Mean Number of Electrodes in Network Spike, Shafer Lab (AID 2284049);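 as to AC50: fitted for loss of signal meaning fewer electrodes in network spikes than DMSO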
Outline: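 Network-spike peak electrode count from recordings on days 5, 7, 9 and 12 was combined as trapezoidal area under the curve. Rat cortical cultures were treated continuously from plating, with compound renewed at each feed (DIV 5, 9); fits versus DMSO.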

[15] = CCTE_Shafer_MEA_dev_spike_duration_mean: CCTE's Neural Network Formation Assay for Mean Spike Duration, Shafer Lab (AID 2284051);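 also: mean network spike duration pooled as area under curve over DIV 5 to 12 recordings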
Outline: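 Primary rat cortical neurons on 16-electrode MEA wells (PEI-coated, laminin in plating drop), exposed from plating through DIV 12 with compound renewed at DIV 5 and 9. Mean network-spike duration recorded DIV 5, 7, 9, 12; trapezoidal AUC across days, DMSO baseline.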

[16] = CCTE_Shafer_MEA_dev_network_spike_duration_std: CCTE's Neural Network Formation Assay for Standard Deviation of Network Spike Duration, Shafer Lab (AID 2284052);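 also: area under curve of spike duration SD across recording days 5 to 12; hits are decreases in network spike duration SD versus DMSO vehicle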
Outline: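 Primary rat cortical neurons on PEI-coated 16-electrode MEA wells, exposed from plating day 0 through day 12 with compound renewed at DIV 5 and 9. Network spike duration SD recorded on days 5, 7, 9, 12, collapsed as trapezoidal AUC; loss-of-signal fit versus DMSO.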

[17] = CCTE_Shafer_MEA_dev_per_network_spike_spike_number_mean: CCTE's Neural Network Formation Assay for Mean Number of Spikes in a Network Spike, Shafer Lab (AID 2284053)
Outline: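 Primary rat cortical neurons on 48-well, 16-electrode MEA plates were exposed from plating to DIV 12, with dosing renewed on DIV 5 and 9. Spikes per network spike (0.05 s peak window) were recorded on DIV 5, 7, 9 and 12 and collapsed as trapezoidal AUC versus DMSO.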

[18] = CCTE_Shafer_MEA_dev_per_network_spike_spike_percent: CCTE's Neural Network Formation Assay for Percent of Spikes in a Network Spike, Shafer Lab (AID 2284054)
Outline: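 Rat primary cortical neurons were grown on 48-well MEA plates (16 electrodes/well), exposed from plating day 0 through day 12, with treatment renewed on DIV 5 and 9. Percent of spikes within 0.05 s network-spike peaks was measured, summarised as AUC across days 5, 7, 9, 12.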

[19] = CCTE_Shafer_MEA_dev_LDH: CCTE's Lactate Dehydrogenase Assay for Cytotoxicity in the Neural Network Formation Assay, Shafer Lab (AID 2284068; active = hit-call score of the fitted dose curve at least 0.9, where 1 is the maximum;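 also: exposure for twelve days from plating with re-dosing on DIV 5 and 9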)
Outline: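 Primary rat cortical neurons were plated on PEI/laminin MEA plates and exposed from day 0 for twelve days, with compound renewed at DIV 5 and 9. Cytotoxicity was determined by spectrophotometric LDH assay relative to DMSO.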

[20] = target: Estrogen receptor (Homo sapiens) (UniProt P03372); test: CCTE_Deisenroth_AIME_384WELL_LUC_Inactive: CCTE's 384-well Estrogen Receptor Transactivation Assay without AIME metabolic competence (ERTA luciferase; metabolism negative), Deisenroth Lab (AID 2284038; active = hit-call score of the fitted dose curve at least 0.9, where 1 is the maximum;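 also: VM7Luc4E2 breast cells given medium preincubated 2 h with S9-free microspheres; hits raise estrogen receptor luciferase signal so potencies reflect agonists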)
Outline: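 Metabolism-negative mode: chemicals (10-point, 0.002–200 uM) held 2 h with alginate-water microspheres, then conditioned medium applied to VM7Luc4E2 cells for 24 h. Luciferase induction referenced to 17beta-estradiol.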

Measured: AC50

COc1ccc2sc(C(=O)Nc3nnn[nH]3)c(OC(C)C)c2c1
active: [1] 45 µM
inactive: [2] | [3]

CCOC(=O)c1ccc(C2CCC(NC[C@H](O)COc3ccc(O)c(NS(C)(=O)=O)c3)CC2)cc1 (stereo partly drawn)
active: [1] 100 µM | [2] 128 µM | [4] 105 µM | [5] 126 µM

O=P(OC(CCl)CCl)(OC(CCl)CCl)OC(CCl)CCl
inactive: [6] | [7] | [8] | [9] | [10] | [11] | [12] | [13] | [15] | [16] | [17] | [18] | [19]
active: [14] 2.98 µM

Clc1nc(Cl)c(Cl)c(Cl)c1Cl
active: [4] 14.8 µM | [5] 0.92 µM

Cc1ccc(N)cc1O
inactive: [20] | [2] | [3]

CCCC(=O)OCC
inactive: [20] | [3]

O=c1[nH]c2ccc(S(=O)CCN3CCC(Cc4ccc(F)cc4)CC3)cc2o1 (stereo not drawn)
inactive: [20] | [3]

Nc1nc2ncc(CNc3ccc(C(=O)N[C@@H](CCC(=O)O)C(=O)O)cc3)nc2c(=O)[nH]1
inactive: [6] | [7] | [8] | [9] | [10] | [11] | [12] | [13] | [14] | [15] | [16] | [17] | [18] | [19]

Cn1c(=O)c2c(ncn2C)n(C)c1=O
inactive: [1] | [2] | [6] | [7] | [8] | [9] | [10] | [11] | [12] | [13] | [14] | [15] | [16] | [17] | [18]

O=C1CCC(N2C(=O)c3ccccc3C2=O)C(=O)N1 (stereo not drawn)
inactive: [6] | [7] | [8] | [9] | [10] | [11] | [12] | [13] | [14] | [15] | [16] | [17] | [18] | [19]

CC(C)=CCCC(C)=CC=O
active: [4] 100 µM | [5] 31.3 µM

CC[C@H]1OC(=O)[C@H](C)[C@@H](O[C@H]2C[C@@](C)(OC)[C@@H](O)[C@H](C)O2)[C@H](C)[C@@H](O[C@@H]2O[C@H](C)C[C@H](N(C)C)[C@H]2O)[C@](C)(O)C[C@@H](C)C(=O)[C@H](C)[C@@H](O)[C@]1(C)O
inactive: [6] | [7] | [8] | [9] | [10] | [11] | [12] | [13] | [14] | [15] | [16] | [17] | [18]

NC(=O)NO
inactive: [6] | [7] | [8] | [9] | [10] | [11] | [12] | [13] | [14] | [15] | [16] | [17] | [18]

C=CC(=C)CCC=C(C)C
inactive: [20] | [3]

CCOc1cccc(-n2cc(C(=O)N3CCN(c4cc(C(=O)O)c5ccccc5c4)CC3)nc2-c2ccc(C)cc2)c1
active: [4] 100 µM | [5] 140 µM

CC(C)CCO
inactive: [20] | [2] | [3]
